According to publication PMC5540273 (PLoS ONE, 2017):

Tests used:
Conditions in all cases: concentration: 1 μM,replicates: in singlicate; n = 1
RIOK1 = system: RIOK1
RIOK2 = system: RIOK2
RIOK3 = system: RIOK3
RIPK1 = system: RIPK1
RIPK2 = system: RIPK2
RIPK4 = system: RIPK4
RIPK5 = system: RIPK5
ROCK1 = system: ROCK1
ROCK2 = system: ROCK2
ROS1 = system: ROS1
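Also: KINOMEscan kinase panel screen.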

Compound	%Inh (RIOK1)	%Inh (RIOK2)	%Inh (RIOK3)	%Inh (RIPK1)	%Inh (RIPK2)	%Inh (RIPK4)	%Inh (RIPK5)	%Inh (ROCK1)	%Inh (ROCK2)	%Inh (ROS1)
Cc1cc(C(=O)Nc2ccc(Oc3ccc4nc(NC(=O)C5CC5)cn4n3)cc2)nn1-c1ccccc1	17%	0%	41%	0%	24%	0%	0%	0%	0%	0%
Cc1ccc(-n2nc(C(C)(C)C)cc2NC(=O)Nc2ccc(OCCN3CCOCC3)c3ccccc23)cc1 [GW839464]	54%	0%	8%	29%	0%	0%	0%	0%	0%	0%
CCN(CC)CCCCNc1ncc2cc(-c3c(Cl)cccc3Cl)c(NC(=O)NC(C)(C)C)nc2n1	0%	6%	0%	17%	54%	0%	26%	0%	9%	43%
Cl.Cl.NC[C@H](CC1CCCCC1)NC(=O)c1cc(Br)c(-c2ccnc3[nH]ccc23)s1 [GSK1581427]	100%	66%	80%	0%	0%	20%	5%	100%	99.1%	17%
CC(C)Nc1cc(-c2ccc3c(N)n[nH]c3c2)nc(N)n1 [GSK2221681]	94.1%	19%	66%	0%	0%	66%	0%	7%	41%	5%
Cc1cc2cn[nH]c2cc1-c1cccc2c(N)c(C(N)=O)nnc12	100%	77%	73%	0%	4%	84%	74%	70%	68%	80%
CNC(=O)c1ccccc1Sc1ccc2c(/C=C/c3ccccn3)n[nH]c2c1	2%	0%	0%	12%	22%	0%	11%	5%	17%	45%
Nc1nc(Nc2ccccc2)cc(-c2ccc3c(N)n[nH]c3c2)n1 [GSK2225749]	98.5%	54%	76%	0%	0%	44%	0%		45%	0%
C[C@@H]1CCN(C(=O)CC#N)C[C@@H]1N(C)c1ncnc2[nH]ccc12	0%	0%	37%	0%	0%	0%	0%		46%	6%
Cl.Cl.Nc1nc(-c2ccc3c(N)n[nH]c3c2)cc(N2CCCC(NC(=O)c3ccccc3)C2)n1 (stereo not drawn) [GSK2286775]	96.5%	9%	99.3%	4%	8%	39%	5%	2%	30%	0%
CCN(CC)CCOc1ccc(Nc2ncc3cc(-c4c(Cl)cccc4Cl)c(=O)n(C)c3n2)cc1 [SB-601273]	35%	29%	92.3%	100%	99.7%	18%	44%	25%	50%	50%
O=C(NCCCN1CCOC1=O)c1cnc(NCc2cc(Cl)ccc2Cl)nc1NC1CCCC1	0%	0%	6%	1%	0%	11%	0%	0%	0%	18%
COc1ccc(C[C@@H](CN)NC(=O)c2cc(Br)c(-c3ccnc4[nH]ccc34)s2)cc1.Cl.Cl [GSK1389063]	89%	49%	80%	0%	4%	36%	28%	100%	95.2%	59%
CN(C)CC(O)COc1ccc(Nc2nccc(-c3cnn4nc(N5CCOCC5)ccc34)n2)cc1 (stereo not drawn) [GW767488]	96.6%	98.2%	98.2%	46%	0%	55%	65%	93.8%	97.9%	48%
CCn1c(-c2nonc2N)nc2c(C#CC(C)(C)O)nc(OCCN)cc21.Cl.Cl [GSK902056]	0%	8%	0%	0%	0%	0%	4%	18%	0%	2%
NC(=O)c1cc(-c2ccccc2)cc2c(C3CCNCC3)c[nH]c12 [GSK301362]	79%	20%	64%	0%	7%	19%	0%	40%	19%	23%
C[C@@H](Oc1cc(-c2cnn(C3CCNCC3)c2)cnc1N)c1c(Cl)ccc(F)c1Cl	39%	0%	50%	6%	32%	34%	80%	5%	20%	
Cl.Cl.NC[C@H](Cc1ccc(C(F)(F)F)cc1)NC(=O)c1cc(Br)c(-c2ccnc3[nH]ccc23)s1 [GSK1487252]	35%	0%	12%	0%	0%	19%	0%	98.2%	99.5%	44%
O=C(NCCNc1ccnc(NCc2ccc(F)cc2)n1)c1cc2ccccc2s1 [GSK1379944]	28%	0%	17%	0%	73%	5%	0%	0%	0%	7%
C=CC(=O)Nc1cc2c(Nc3ccc(F)c(Cl)c3)ncnc2cc1OCCCN1CCOCC1 [GW781483]	54%	10%	46%	8%	53%	26%	4%	42%	0%	4%
Cl.Oc1cc(-c2nc(-c3ccccc3)[nH]c2-c2ccncc2)ccc1Cl [SB-386023]	0%	5%	0%	0%	78%	17%	21%	1%	6%	19%
CN(C)CCOc1ccc(-c2cc(-c3c[nH]nc3-c3ccccn3)ccn2)cc1 [GW835314]	0%	2%	8%	0%	78%	16%	14%	9%	18%	21%
Cc1ccc2c(-c3ccncc3)c(-c3ccc(F)cc3)nn2c1.Cl [GW461484]	0%	0%	19%	0%	55%	0%	0%	14%	5%	0%
CC(C)N1C(=O)Cc2cc(Nc3ncc(C(F)(F)F)c(NCc4cccc(S(C)(=O)=O)c4)n3)ccc21	46%	21%	88%	0%	4%	42%	43%	3%	0%	59%
Cc1occc1-c1nc(N)c(OC[C@@H](N)Cc2c[nH]c3ccccc23)cc1-c1cc2c(C)n[nH]c2cn1 [GSK1660450]	87%	16%	59%	0%	10%	4%	0%	93.7%	82%	4%
C[C@H]1Oc2cc(cnc2N)-c2c(nn(C)c2C#N)CN(C)C(=O)c2ccc(F)cc21	0%	0%	0%	12%	0%	0%	89%	0%	0%	98.5%
Cc1n[nH]c2ccc(-c3cc(OC[C@@H](N)Cc4ccccc4)cnc3-c3ccoc3)cc12.O=C(O)C(F)(F)F.O=C(O)C(F)(F)F [GSK507358]	93%	0%	72%	0%	0%	0%	0%	31%	33%	0%
